According to the supplement of paper PMC10849652:
Of roughly 7,900 targets only a part is listed; those with a hit were picked by preference. About 0.6% of all pairs of compound and target were hits. A number with no mark means an inactive call.

Assays:
Experiment in all cases: log2 fold change, soluble protein after heating vs DMSO (PISA); higher = thermal stabilisation; K562 cells, 10 uM, 30 min; active = over 0.2 and 3.5 SD of the protein, either way, in both replicates (recomputed)
IRAK-1-4 Inhibitor I = compound: C1COCCN1CCN2C3=CC=CC=C3N=C2NC(=O)C4=CC(=CC=C4)[N+](=O)[O-] [IRAK-1-4 Inhibitor I]
Summary of the method: (§1)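 Values are thermal stability changes relative to control samples and are taken from duplicates. They are stated as log2 fold changes. Before quantification by TMTpro 16plex LC-MS/MS with equalised channel sums, K562 cells at 2×10^6 cells/mL were treated with 10 μM compound for 30 min, heated in aliquots for 3 min across 48°C-58°C, pooled, extracted in PBS with 0.5% NP-40 at 4°C, and centrifuged at 21,000xg for 90 min to give the soluble supernatant.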

ibrutinib = compound: C=CC(=O)N1CCC[C@@H](n2nc(-c3ccc(Oc4ccccc4)cc3)c3c(N)ncnc32)C1 [ibrutinib]
Summary of the method: as §1

[1] = compound: CC(=O)c1cnc2ccc(-c3cc(Cl)c(O)c(Cl)c3)nc2c1N[C@H]1CC[C@H](CN(C)C)CC1
Summary of the method: as §1

ralimetinib = compound: CC(C)(C)Cn1c(N)nc2ccc(-c3[nH]c(C(C)(C)C)nc3-c3ccc(F)cc3)nc21 [ralimetinib]
Summary of the method: as §1

[2] = compound: CC(C)(O)CC(=O)NCCn1ccc2ncnc(Nc3ccc(Oc4cccc(C(F)(F)F)c4)c(Cl)c3)c21
Summary of the method: as §1

[3] = compound: CC(C)C1=C2N=C(C=C(N2N=C1)NCC3=CC=CC=C3)NCCCCCCN
Summary of the method: as §1

[4] = compound: CC(C)C[C@@H](C=O)NC(=O)[C@H](CC(C)C)NC(=O)[C@H](CC(C)C)NC(=O)OCc1ccccc1
Summary of the method: as §1

pinometostat = compound: CC(C)N(C[C@H]1O[C@@H](n2cnc3c(N)ncnc32)[C@H](O)[C@@H]1O)[C@H]1C[C@@H](CCc2nc3cc(C(C)(C)C)ccc3[nH]2)C1 [pinometostat]
Summary of the method: as §1

[5] = compound: CC1=C(C(CC(=O)N1)C2=CC=C(C=C2)C(F)(F)F)C(=O)NC3=C(C=C4C(=C3)C=NN4)F
Summary of the method: as §1

[6] = compound: CC1=C(C2=C(C=C1)C(=O)C3=CC=CC=C3N2CCCN)C
Summary of the method: as §1

UniProt Q15436, sequence (Q15436 whole entry, looked up): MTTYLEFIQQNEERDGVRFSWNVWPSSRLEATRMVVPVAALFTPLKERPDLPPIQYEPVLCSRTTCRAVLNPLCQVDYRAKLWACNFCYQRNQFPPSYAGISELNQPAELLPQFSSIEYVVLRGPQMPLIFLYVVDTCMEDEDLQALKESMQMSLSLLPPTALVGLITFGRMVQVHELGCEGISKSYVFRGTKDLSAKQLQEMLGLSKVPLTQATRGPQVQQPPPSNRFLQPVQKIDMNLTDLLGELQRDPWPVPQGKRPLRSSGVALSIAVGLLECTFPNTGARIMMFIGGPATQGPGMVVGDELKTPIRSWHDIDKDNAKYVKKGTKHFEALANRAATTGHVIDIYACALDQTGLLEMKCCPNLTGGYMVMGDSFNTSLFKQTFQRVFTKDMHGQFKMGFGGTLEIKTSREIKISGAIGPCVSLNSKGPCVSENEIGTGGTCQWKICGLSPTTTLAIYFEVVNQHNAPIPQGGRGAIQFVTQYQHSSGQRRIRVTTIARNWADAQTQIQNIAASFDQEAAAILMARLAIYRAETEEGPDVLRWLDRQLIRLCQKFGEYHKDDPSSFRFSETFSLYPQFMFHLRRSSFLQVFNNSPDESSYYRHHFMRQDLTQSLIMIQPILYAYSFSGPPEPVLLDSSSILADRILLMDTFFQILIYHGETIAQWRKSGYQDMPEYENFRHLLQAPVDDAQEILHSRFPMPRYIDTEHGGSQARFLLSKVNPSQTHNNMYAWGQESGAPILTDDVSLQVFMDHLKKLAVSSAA
UniProt Q9NPQ8, sequence (Q9NPQ8 whole entry, looked up): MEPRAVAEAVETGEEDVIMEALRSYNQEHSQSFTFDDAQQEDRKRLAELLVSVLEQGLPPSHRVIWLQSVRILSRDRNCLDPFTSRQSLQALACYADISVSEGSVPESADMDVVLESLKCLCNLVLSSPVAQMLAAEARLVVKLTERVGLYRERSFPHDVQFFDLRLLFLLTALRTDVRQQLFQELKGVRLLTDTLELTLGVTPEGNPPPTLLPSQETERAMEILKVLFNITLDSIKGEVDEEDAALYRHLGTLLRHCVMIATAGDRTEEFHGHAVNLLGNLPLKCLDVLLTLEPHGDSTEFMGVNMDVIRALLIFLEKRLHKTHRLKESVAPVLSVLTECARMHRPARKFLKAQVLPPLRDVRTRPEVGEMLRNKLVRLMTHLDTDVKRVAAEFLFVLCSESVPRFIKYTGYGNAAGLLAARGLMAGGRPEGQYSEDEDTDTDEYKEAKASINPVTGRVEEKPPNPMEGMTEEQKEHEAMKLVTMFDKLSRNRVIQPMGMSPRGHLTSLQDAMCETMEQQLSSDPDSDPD
UniProt Q9BXP2, sequence (Q9BXP2 whole entry, looked up): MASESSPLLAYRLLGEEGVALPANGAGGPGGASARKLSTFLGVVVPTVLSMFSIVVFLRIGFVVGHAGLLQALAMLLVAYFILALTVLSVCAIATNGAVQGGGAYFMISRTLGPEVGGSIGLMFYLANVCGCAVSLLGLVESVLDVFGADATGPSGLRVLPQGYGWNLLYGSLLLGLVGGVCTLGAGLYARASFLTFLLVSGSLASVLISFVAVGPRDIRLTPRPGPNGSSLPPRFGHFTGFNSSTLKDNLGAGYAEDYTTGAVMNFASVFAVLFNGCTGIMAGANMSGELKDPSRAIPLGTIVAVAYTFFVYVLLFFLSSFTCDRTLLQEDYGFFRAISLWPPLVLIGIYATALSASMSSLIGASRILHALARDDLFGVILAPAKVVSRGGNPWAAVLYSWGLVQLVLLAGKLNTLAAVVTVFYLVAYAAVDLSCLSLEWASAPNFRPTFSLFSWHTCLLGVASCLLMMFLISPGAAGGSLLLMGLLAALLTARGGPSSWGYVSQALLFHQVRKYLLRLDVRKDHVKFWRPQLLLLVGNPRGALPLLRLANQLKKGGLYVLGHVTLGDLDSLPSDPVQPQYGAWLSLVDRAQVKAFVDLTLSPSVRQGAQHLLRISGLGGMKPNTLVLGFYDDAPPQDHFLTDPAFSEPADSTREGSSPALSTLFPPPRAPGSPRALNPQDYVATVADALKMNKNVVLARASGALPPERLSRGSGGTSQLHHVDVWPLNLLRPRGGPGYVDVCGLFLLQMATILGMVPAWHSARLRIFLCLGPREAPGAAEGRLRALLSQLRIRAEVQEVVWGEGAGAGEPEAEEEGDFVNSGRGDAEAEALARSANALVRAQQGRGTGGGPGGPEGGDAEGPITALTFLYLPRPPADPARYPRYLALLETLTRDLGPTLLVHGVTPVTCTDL
UniProt Q9H4A4, sequence (Q9H4A4 whole entry, looked up): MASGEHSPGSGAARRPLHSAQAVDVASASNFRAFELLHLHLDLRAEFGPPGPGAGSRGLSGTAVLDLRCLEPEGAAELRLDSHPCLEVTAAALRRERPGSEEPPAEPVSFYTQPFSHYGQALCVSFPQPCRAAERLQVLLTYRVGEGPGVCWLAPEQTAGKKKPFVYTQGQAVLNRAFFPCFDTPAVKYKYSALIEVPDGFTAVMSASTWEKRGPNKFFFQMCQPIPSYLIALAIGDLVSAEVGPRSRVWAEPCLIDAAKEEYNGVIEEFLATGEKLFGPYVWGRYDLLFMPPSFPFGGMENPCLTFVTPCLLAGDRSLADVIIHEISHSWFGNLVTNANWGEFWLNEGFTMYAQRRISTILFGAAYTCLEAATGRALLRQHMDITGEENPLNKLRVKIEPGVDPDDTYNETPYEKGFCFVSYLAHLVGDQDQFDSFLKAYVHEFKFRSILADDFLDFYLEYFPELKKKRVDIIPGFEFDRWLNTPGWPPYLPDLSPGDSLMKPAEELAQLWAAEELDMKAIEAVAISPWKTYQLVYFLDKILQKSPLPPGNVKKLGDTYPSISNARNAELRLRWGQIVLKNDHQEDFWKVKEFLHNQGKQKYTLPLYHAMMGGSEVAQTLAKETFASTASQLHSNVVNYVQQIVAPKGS
UniProt Q99961, sequence (Q99961 whole entry, looked up): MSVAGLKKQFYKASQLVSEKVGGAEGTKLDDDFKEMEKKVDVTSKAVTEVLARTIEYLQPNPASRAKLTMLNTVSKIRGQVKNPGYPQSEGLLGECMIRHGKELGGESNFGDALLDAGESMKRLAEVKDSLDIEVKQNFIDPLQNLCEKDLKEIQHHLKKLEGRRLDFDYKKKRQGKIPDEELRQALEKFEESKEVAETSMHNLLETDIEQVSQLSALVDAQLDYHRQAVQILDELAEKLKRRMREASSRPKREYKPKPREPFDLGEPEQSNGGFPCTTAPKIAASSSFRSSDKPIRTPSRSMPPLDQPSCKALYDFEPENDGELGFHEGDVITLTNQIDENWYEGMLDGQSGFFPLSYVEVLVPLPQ
UniProt Q9BY42, sequence (Q9BY42 whole entry, looked up): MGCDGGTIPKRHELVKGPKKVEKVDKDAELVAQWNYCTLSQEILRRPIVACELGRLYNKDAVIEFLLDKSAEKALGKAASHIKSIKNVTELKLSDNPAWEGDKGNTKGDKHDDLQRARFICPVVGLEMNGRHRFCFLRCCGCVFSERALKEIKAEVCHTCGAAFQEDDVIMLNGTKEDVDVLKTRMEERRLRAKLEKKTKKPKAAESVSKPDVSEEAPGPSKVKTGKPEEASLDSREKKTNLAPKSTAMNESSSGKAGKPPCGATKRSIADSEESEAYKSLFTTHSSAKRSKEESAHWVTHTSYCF
UniProt Q14493, sequence (Q14493 whole entry, looked up): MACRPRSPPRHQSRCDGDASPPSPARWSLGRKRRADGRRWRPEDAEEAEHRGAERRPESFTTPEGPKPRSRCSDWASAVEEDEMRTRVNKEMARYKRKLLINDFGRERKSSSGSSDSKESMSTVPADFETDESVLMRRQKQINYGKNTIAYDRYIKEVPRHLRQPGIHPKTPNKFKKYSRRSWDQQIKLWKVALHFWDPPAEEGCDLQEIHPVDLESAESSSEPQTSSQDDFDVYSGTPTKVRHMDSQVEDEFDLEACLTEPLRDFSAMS
UniProt Q04864, sequence (Q04864 whole entry, looked up): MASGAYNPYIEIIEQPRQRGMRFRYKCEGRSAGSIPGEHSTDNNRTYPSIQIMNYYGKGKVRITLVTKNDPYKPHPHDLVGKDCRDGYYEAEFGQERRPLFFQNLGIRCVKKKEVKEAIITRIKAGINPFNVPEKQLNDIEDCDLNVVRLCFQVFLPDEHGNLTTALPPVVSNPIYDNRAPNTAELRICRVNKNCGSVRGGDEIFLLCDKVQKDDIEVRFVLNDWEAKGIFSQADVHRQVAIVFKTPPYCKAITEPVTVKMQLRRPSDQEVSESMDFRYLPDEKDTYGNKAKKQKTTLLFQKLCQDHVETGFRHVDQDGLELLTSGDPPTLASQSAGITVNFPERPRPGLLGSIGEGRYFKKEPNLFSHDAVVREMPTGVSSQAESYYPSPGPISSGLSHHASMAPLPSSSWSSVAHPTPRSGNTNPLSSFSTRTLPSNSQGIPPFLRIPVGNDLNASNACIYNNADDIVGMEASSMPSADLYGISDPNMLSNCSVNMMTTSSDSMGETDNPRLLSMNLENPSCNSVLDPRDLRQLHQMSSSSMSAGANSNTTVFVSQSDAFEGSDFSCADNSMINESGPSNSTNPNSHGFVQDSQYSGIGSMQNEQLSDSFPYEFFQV
UniProt Q9NX18, sequence (Q9NX18 whole entry, looked up): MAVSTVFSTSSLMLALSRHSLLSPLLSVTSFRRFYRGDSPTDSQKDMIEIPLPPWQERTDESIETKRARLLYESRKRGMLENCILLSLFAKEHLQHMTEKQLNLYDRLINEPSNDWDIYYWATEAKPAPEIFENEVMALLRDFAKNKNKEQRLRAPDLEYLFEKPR
UniProt P35244, sequence (P35244 whole entry, looked up): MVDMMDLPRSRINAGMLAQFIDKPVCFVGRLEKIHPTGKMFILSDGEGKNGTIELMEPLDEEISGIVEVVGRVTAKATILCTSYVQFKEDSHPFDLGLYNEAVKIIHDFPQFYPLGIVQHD
UniProt P63208, sequence (P63208 whole entry, looked up): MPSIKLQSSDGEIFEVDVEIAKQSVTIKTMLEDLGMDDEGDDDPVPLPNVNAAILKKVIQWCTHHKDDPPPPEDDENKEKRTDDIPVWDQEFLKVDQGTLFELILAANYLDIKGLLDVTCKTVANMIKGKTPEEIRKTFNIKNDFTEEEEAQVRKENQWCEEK

| Target | log2 fold change (IRAK-1-4 Inhibitor I) | log2 fold change (ibrutinib) | log2 fold change [1] | log2 fold change (ralimetinib) | log2 fold change [2] | log2 fold change [3] | log2 fold change [4] | log2 fold change (pinometostat) | log2 fold change [5] | log2 fold change [6] |
| --- | --- | --- | --- | --- | --- | --- | --- | --- | --- | --- |
| RNPEP (UniProt Q9H4A4) | -0.004 | -0.018 | 0.02 | 0.011 | -0.055 | -0.182 | -0.021 | 0.018 | 0.004 | 0.137 |
| RARS2 (UniProt Q5T160) | 0.053 | 0.003 | -0.012 | -0.039 | -0.081 | -0.214 | -0.061 | -0.032 | -0.011 | -0.007 |
| SIDT2 isoform 2 (UniProt Q8NBJ9) | -0.017 | 0.123 | -0.039 | -0.143 | -0.021 | -0.353 (active) | 0 | 0.271 | 0.009 | 0.005 |
| SKP1 (UniProt P63208) | 0.069 | 0.054 | 0.03 | -0.02 | -0.045 | 0.068 | -0.069 | -0.08 | 0.042 | -0.049 |
| RPS12 (UniProt P25398) | -0.063 | 0.036 | 0.051 | 0.043 | 0.003 | 0.036 | -0.024 | 0.024 | 0.095 | -0.314 (active) |
| RAD51 (UniProt Q06609) | 0.017 | 0.013 | -0.061 | -0.074 | -0.059 | -0.016 | 0.048 | -0.024 | 0.05 | 0.102 |
| RUNX1 isoform 8 (UniProt Q01196) | -0.102 | 0.058 | -0.207 | -0.043 | -0.138 | -0.184 | 0.082 | 0.069 | 0.076 |  |
| RPA3 (UniProt P35244) | 0.02 | 0.029 | 0.016 | 0.038 | -0.097 | -0.025 | -0.137 | 0.016 | 0.063 | 0.129 |
| SEC23A (UniProt Q15436) | 0.06 | 0 | 0.077 | 0.026 | -0.123 | -0.014 | -0.006 | -0.004 | 0.024 | 0.121 |
| SLC12A9 (UniProt Q9BXP2) | 0.112 | -0.001 | 0.016 | -0.106 | -0.012 | -0.165 | 0.033 | -0.018 | 0.028 | 0.056 |
| SH3GL1 (UniProt Q99961) | -0.09 | -0.021 | -0.059 | 0.052 | -0.097 | -0.238 | 0.013 | 0.032 | 0.018 | 0.037 |
| RIC8A isoform 3 (UniProt Q9NPQ8) | -0.073 | -0.051 | -0.193 | 0.06 | -0.052 | -0.354 | 0.066 | 0.166 | -0.005 | -0.132 |
| RPS13 (UniProt P62277) | -0.096 | 0.035 | 0.103 | 0.13 | 0.071 | -0.031 | 0.137 | 0.345 | 0.035 | -0.759 (active) |
| RAC1 (UniProt P63000) | -0.053 | 0.036 | 0.038 | -0.01 | 0.27 | 0.051 | -0.026 | -0.127 | -0.093 | -0.002 |
| RPS21 (UniProt P63220) | -0.004 | -0.035 | 0.055 | -0.014 | 0.069 | 0.056 | 0.075 | -0.022 | 0.014 | -0.02 |
| SLC18B1 (UniProt Q6NT16) | 0.135 | 0.042 | 0.016 | -0.044 | -0.023 | -0.356 (active) | -0.05 | 0.02 | 0.05 | -0.036 |
| REL (UniProt Q04864) | -0.046 | -0.095 | -0.017 | 0.037 | -0.093 | -0.074 | 0.062 | 0.089 | -0.039 | 0.005 |
| SLBP (UniProt Q14493) | -0.123 | -0.162 | -0.38 (active) | -0.068 | -0.09 | -0.206 | 0.162 | -0.034 | 0.098 | -0.126 |
| SDHAF2 (UniProt Q9NX18) | 0.013 | -0.004 | 0.124 | -0.044 | -0.011 | -0.042 | 0.084 | -0.014 | 0.015 | -0.01 |
| SCCPDH (UniProt Q8NBX0) | -0.005 | 0.061 | 0.031 | 0.059 | 0.156 | 0.038 | -0.032 | -0.073 | -0.031 | 0.023 |
| RPS9 (UniProt P46781) | -0.1 | -0.025 | 0.108 | 0.125 | 0.047 | -0.025 | 0 | 0.206 | 0.005 | -0.585 (active) |
| RAB3IL1 (UniProt E9PK89) | -0.012 | -0.021 | -0.006 | -0.018 | -0.127 | -0.032 | 0.006 | 0.017 | 0.08 | -0.005 |
| RBM39 (UniProt Q14498) | -0.193 | 0 | -0.497 (active) | 0.044 | -0.028 | -0.267 | 0.043 | 0.042 | -0.022 | 0.104 |
| RANBP2 (UniProt P49792) | 0.024 | 0.035 | 0.081 | 0.022 | -0.043 | -0.136 | 0.024 | -0.017 | 0.169 | 0.076 |
| RBM17 (UniProt Q96I25) | -0.037 | 0.114 | -0.179 | 0.158 | -0.077 | -0.053 | 0.029 | 0.11 | -0.005 | 0.012 |
| RPS4X (UniProt P62701) | -0.129 | 0.025 | 0.126 | 0.106 | 0.003 | -0.025 | 0.074 | 0.273 | 0.048 | -0.679 (active) |
| RSF1 (UniProt Q96T23) | -0.188 | -0.054 | 0.043 | 0.019 | -0.175 | -0.114 | -0.058 | -0.123 | 0.028 | -1.48 (active) |
| RTF2 (UniProt Q9BY42) | 0 | -0.096 | -0.017 | -0.022 | 0.032 | 0.164 | 0.098 | -0.059 | -0.025 | -0.054 |
| RNF14 (UniProt Q9UBS8) | 0.019 | 0.006 | 0.011 | -0.008 | -0.035 | -0.039 | 0.014 | -0.075 | 0.006 | -0.05 |
| RSL1D1 (UniProt O76021) | -0.071 | -0.011 | 0.22 | 0.105 | 0.212 | 0.538 | 0.076 | 0.393 | -0.072 | -0.299 |
